PABP1 MLLE inh – inhibitors of microRNA-mediated deadenylation, human PABP1 MLLE binding; GST-MLLE / FITC-PAM2 fluorescence polarization; inhibition, % at 20 µM; AID 588489; 0.36% of 360,000 active; in the data active = inhibition above about 35%, passing the limit was not always enough;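 note: plate controls were DMSO wells with GST-MLLE for no effect and wells lacking GST-MLLE protein for full effect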
PHOSPHO1 block – PHOSPHO1 (human) inhibition; Q8TCT1; recombinant PHOSPHO1, absorbance phosphatase assay; inhibition, % at 13.3 µM; 1.1% of 290,000 active; AID 1565; in the data active = inhibition above about 60%
Target sequence (Q8TCT1 whole entry, looked up): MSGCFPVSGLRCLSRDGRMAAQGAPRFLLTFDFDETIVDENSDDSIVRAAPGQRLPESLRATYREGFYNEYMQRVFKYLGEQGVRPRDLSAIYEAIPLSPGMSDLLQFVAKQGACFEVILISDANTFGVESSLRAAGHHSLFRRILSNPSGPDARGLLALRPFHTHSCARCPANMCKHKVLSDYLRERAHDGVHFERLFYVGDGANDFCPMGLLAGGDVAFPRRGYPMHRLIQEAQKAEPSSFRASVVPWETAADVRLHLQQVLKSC
eIF4H FP inh – inhibitors of RNA binding by human eIF4H | eIF4H fluorescence polarization binding assay | inhibition, % at 35 µM | 0.94% of 290,000 active | AID 2012;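 note: calls also rest on retests at 20 µM and on dose response follow-up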
CRFBP-R2 block – CRF-BP/CRF-R2 complex antagonism; 0.59% of 350,000 active; HEK293 CRF-R2/CRF-BP, CRF-induced calcium fluorescence; AID 588475; inhibition, % at 11.8 µM;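 active = inhibition of the ligand-induced calcium signal above about 50% at the single tested concentration, limit read from the data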
PABP polyA inh – PABP-poly(A) binding inhibition | P11940 | PABP-poly(A) RNA binding, fluorescence polarization | inhibition, % at 35 µM | 1% of 290,000 active;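 note: calls also rest on retests at 20 µM and on dose response follow-up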
Numbers without * were called inactive; ? = inconclusive; · = no result given; + = active, no number. Only some compounds are listed: those with a hit (about 2.6% of all), similar ones and a draw of the others. Unless noted, the rule behind the calls is not given here.

SMILES | PABP1 MLLE inh | PHOSPHO1 block | eIF4H FP inh | CRFBP-R2 block | PABP polyA inh
Cc1ccc(CNc2ccc3c(c2)OCO3)cc1 | 69 | -22 | ? | -20 | ?
COC(=O)c1cc2n3ccccc3c(C)c(-c3ccccc3)c-2c1C(=O)OC | 47* | -19 | 130* | -7 | 124*
Cc1ccccc1CN(C)C(=O)COC(=O)c1ccc2[nH]c(C)c(C)c2c1 | 8 | · | · | 64* | ·
COC(=O)C1=C(C(=O)c2ccc(C)cc2)C(c2ccc(O)c(OC)c2)n2nnnc2N1 (stereo not drawn) | 3 | 12 | -3 | -4 | 7
Cc1cc(SCC(=O)Nc2ccc3[nH]c(=O)[nH]c3c2)nc2ccccc12 | -1 | · | · | 4 | ·
Cc1ccc(Cn2c(=S)[nH]c3ccc(N4CCOCC4)cc3c2=O)o1 | 14 | 7 | 72* | -9 | 54*
Cc1cc(C)n2c(Br)c(CSc3nc4ccccc4o3)nc2n1 | 14 | 80* | 1 | -17 | 15
NS(=O)(=O)c1cccc(C(=O)NC2CCSc3ccccc32)c1 (stereo not drawn) | 5 | 14 | -8 | 1 | -6
CNC(=O)C1CC(=O)N(CCc2ccccc2)C(=Nc2ccc(OC)cc2)S1 (stereo not drawn) | -25 | 6 | 7 | 45 | ?
Cc1ccc(OCC(=O)NNC(=O)c2ccc(-n3cncn3)c([N+](=O)[O-])c2)cc1 | -3 | · | · | 27 | ·
O=C(CSc1ncccn1)N1CCN(C(c2ccccc2)c2ccccc2)CC1 | -118 | 86* | 3 | 33 | 50
Cc1ccccc1OCC(=O)OCC(=O)c1c[nH]c2ccccc12 | 12 | · | · | 87* | ·
O=C(COC(=O)C1=COCCO1)Nc1ccccc1 | -15 | -1 | 0 | -15 | ?
C[C@@H](NC(=O)[C@H]1O[C@@H](n2cnc3c(N)ncnc32)[C@H](O)[C@@H]1O)c1cccc2ccccc12 | 5 | · | · | · | ·
CCCCC1CC(=O)NC1(C(=O)OCC)C(=O)OCC (stereo not drawn) | 0 | · | · | 1 | ·
Cc1cc(C(=O)CSc2nn3c(=O)c(C(C)(C)C)nnc3s2)c(C)n1-c1ccc(F)cc1 | -34 | 102* | 3 | 0 | 6
Cc1ccc(-n2ncc3c2ncn2c(C)nnc32)cc1C | -1 | 60* | -4 | -5 | -7
CC(C)SCC(=O)Nc1ncc2c(n1)-c1ccccc1CC2 | -33 | 16 | 76* | 5 | 24
Cc1ccc(C)c2c(N)c3c(nc12)CCCCC3 (tested in a mixture with another compound) | -11 | -13 | -5 | -17 | -15
N=NC(=O)c1ccccc1Nc1c(O)[nH]c2ccccc12 | -9 | · | · | -14 | ·
CCOc1ccc(C2C(C#N)=C(N)N(N(C)C)C3=C2C(=O)CC(C)(C)C3)cc1 (stereo not drawn) | 29 | 40 | -1 | 5 | -8
COc1ccc(N=C2SC(CC(=O)Nc3ccccc3)C(=O)N2CCN2CCOCC2)cc1 (stereo not drawn) | -4 | 2 | + | 2 | 72*
CCCc1cc2c(=O)c(-c3nc4ccccc4s3)c(COCC(=O)O)oc2cc1O | -35 | -31 | 14 | -18 | -20
Cc1ccsc1CNC(=O)C1(C)CCN1C(C)C (stereo not drawn) | -9 | · | · | · | ·
COc1ccc(/C=C2/SC(=O)N(NS(=O)(=O)c3ccccc3)C2=S)cc1OC | -30 | 8 | -2 | 52* | 10
SMILES | PABP1 MLLE inh | PHOSPHO1 block | eIF4H FP inh | CRFBP-R2 block | PABP polyA inh
O=C(NCCCO)/C(=C/c1ccco1)NC(=O)c1ccc(Br)o1 | 8 | -8 | 58* | 3 | -6
Nc1ccc(-c2nc3ccccc3o2)cc1 | -17 | 37 | 50 | -6 | 3.2*
CCN(CC)CCOC(=O)C(Cc1ccco1)Cc1cccc2ccccc12 (stereo not drawn) | 16 | · | · | 52* | ·
CC(C)C[C@H](NC(=O)c1nc[nH]c1C(=O)NCCCCCNC(=O)OC(C)(C)C)C(=O)OCc1ccccc1 | -1 | -8 | 21 | 16 | 0
CC1=C(C(=O)c2ccccc2)C(c2cccc([N+](=O)[O-])c2)NC(=S)N1 (stereo not drawn) | -121 | 16 | 0 | 4 | -6
O=C(Nc1ccc2c(c1)OCCO2)C(c1ccnc2ccccc12)N1CCN(C/C=C/c2ccccc2)CC1 (stereo not drawn) | 6 | · | · | · | ·
CCOC(=O)c1ccc2c(c1)[n+](CC)c(C)n2-c1ccccc1 | -120 | -1 | -9 | -8 | 73*
N#Cc1c(N)nc(SCC(=O)C23CC4CC(CC(C4)C2)C3)c(C#N)c1-c1ccc(Cl)cc1 | -77 | 33 | 7 | -14 | -9
COc1cc(SC)ccc1C(=O)NCC1CCCCC1 | 3 | 27 | 43 | -6 | -4
CCOC(=O)c1c(C)[nH]c(C(=O)COC(=O)CCNS(=O)(=O)c2ccc(NC(C)=O)cc2)c1C | -14 | · | · | -8 | ·
O=[N+]([O-])c1cc([N+](=O)[O-])c2cc3ccccc3nc2c1 | 45* | 33 | 22 | 36 | 9
CCOc1ccccc1NC(=O)CCc1nnc2ccc(N3CCC(C)CC3)nn12 | 5 | -4 | -2 | 69* | -13
CCN(CC(=O)Nc1ccccc1C(F)(F)F)C(=O)CN1C(=O)NC(C)(c2ccc3ccccc3c2)C1=O (stereo not drawn) | 11 | · | · | -8 | ·
C/C(=N\Nc1nc2ccccc2c(=O)n1O)c1ccco1 | 7 | -25 | 79* | 25 | 24
COc1cccc(-c2ccc3c(c2)O[C@@H](CN(C)Cc2cncnc2)[C@@H](C)CN([C@H](C)CO)S3(=O)=O)c1 | 19 | · | · | 5 | ·
CN1c2ccccc2C(O)=C(C(=S)Nc2ccc(Cl)cc2)S1(=O)=O | 36 | 36 | -3 | 59* | -7
COc1ccc(/C=C2\C(=O)NC(=O)c3ccccc32)cc1OC | 5 | · | · | -37 | ·
Cc1cnc(C(=O)N(CC(C)C)c2c(N)n(CC(C)C)c(=O)[nH]c2=O)cn1 | 0 | · | · | -2 | ·
COc1ccc(CNc2oc(COc3ccccc3)nc2C#N)cc1 | 2 | 18 | -5 | 52* | 8
C/C=C/C=C/C(=O)OC(C)C(=O)Nc1cc([N+](=O)[O-])ccc1OC (stereo not drawn) | 11 | 4 | -8 | 112* | 4
Oc1cccc(/C=N/NC(=S)Nc2cccnc2)c1O | 25 | -16 | 67 | -6 | 14
COc1cc(C(=O)O)c2ccccc2n1 | -6 | -3 | -17 | 65* | -3
Cc1cccc(C)c1NC(=O)CSc1nnc(-c2ccco2)c(-c2ccco2)n1 | 30 | -62 | 100* | -24 | 80*
O=c1c2ccccc2nc(-c2ccco2)n1/N=C/c1ccco1 | 6 | 14 | 97* | 9 | 91*
N/C(CN1CCCCC1)=N\S(=O)(=O)c1cc(Cl)cc(Cl)c1 | -2 | 29 | 2 | 113* | -4
CC(C)C(C(=O)O)N1C(=O)/C(=C/C=C/c2ccco2)SC1=S (stereo not drawn) | -4 | -3 | 91* | -10 | 79*
CCC(=O)c1ccc2c(c1)N(CCCN(C)C)c1ccccc1S2 | 4 | · | · | -12 | ·
O=C1NC(=O)C2(CCC(C3CCCCC3)CC2)N1 (stereo not drawn) | 14 | · | · | -18 | ·
C=CCCC(=O)Nc1nc(C)c(-c2csc(Nc3ccccc3OC)n2)s1 | 2 | 77* | -2 | -1 | -4
CCCCn1c(SCC(=O)Nc2cc(C)on2)nc2cc(S(N)(=O)=O)ccc21 | -47 | · | · | -7 | ·
